In the supplement of paper PMC8728848:
Only a selection was taken, and the strongest signals are over-represented in it overall.

Key:
Test in all cases: glycan array binding signal (z-score within array); higher = stronger binding
Conditions in all cases: glycan notation: IUPAC condensed, linker removed
[1] = target: Neu5Ac(a2-3)Gal(b1-3)[Fuc(a1-4)]GlcNAc(b1-3)Gal(b1-3)[Fuc(a1-4)]GlcNAc
In short: (§1)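 Glycan array binding is given as a within-array Z-score, which can be read as non-binding when negative. The arrays, 3228 of them, came from the Consortium for Functional Glycomics database and were retained only where the protein sequence was available. Z-scores were averaged across arrays of the same protein sequence at different concentrations or buffers and across linkers.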

[2] = target: Neu5Ac(a2-3)Gal(b1-4)GlcNAc(b1-2)[Neu5Ac(a2-3)Gal(b1-4)GlcNAc(b1-6)]Man(a1-6)[Neu5Ac(a2-3)Gal(b1-4)GlcNAc(b1-2)Man(a1-3)]Man(b1-4)GlcNAc(b1-4)GlcNAc
In short: as §1

[3] = target: Neu5Ac(a2-3)Gal(b1-4)GlcNAc(b1-3)Gal(b1-4)[Fuc(a1-3)]GlcNAc
In short: as §1

[4] = target: Neu5Ac(a2-3)Gal(b1-4)GlcNAc(b1-3)GalNAc
In short: as §1

[5] = target: Neu5Ac(a2-3)Gal(b1-4)GlcNAc(b1-6)GalNAc
In short: as §1

[6] = target: Neu5Ac(a2-3)Gal(b1-4)GlcNAc6S
In short: as §1

[7] = target: Neu5Ac(a2-3)Gal(b1-4)[Fuc(a1-3)]GlcNAc
In short: as §1

[8] = target: Neu5Ac(a2-3)Gal(b1-4)[Fuc(a1-3)]GlcNAc(b1-3)GalNAc
In short: as §1

[9] = target: Neu5Ac(a2-6)Gal(b1-4)GlcNAc
In short: as §1

[10] = target: Neu5Ac(a2-6)Gal(b1-4)GlcNAc(b1-3)Gal(b1-3)GlcNAc
In short: as §1

[11] = target: Neu5Ac(a2-6)Gal(b1-4)GlcNAc(b1-6)[Gal(b1-3)GlcNAc(b1-3)]Gal(b1-4)Glc
In short: as §1

[12] = target: Neu5Ac(a2-6)GalNAc(b1-4)GlcNAc
In short: as §1

[13] = target: Neu5Ac9Ac(a2-3)Gal(b1-4)GlcNAc
In short: as §1

B1: ArathEULS3 (Arabidopsis thaliana), Q945P1 (protein)
chain: MEHHHQHHRHHQRDDGEDDRQSFGVPPPHVDAPPQPHGLYQSQPHFDPYAPTPQAPAPYRSETQFEPHAPPPYRSEPYFETPAPPPSFGHVSHVGHQSPNESYPPEHHRYGGYQQPSNSLLESHGDHSGVTHVAHHSSNQPQSSSGVYHKPDENRLPDNLAGLAGRATVKVYSKAEPNYNLTIRDGKVILAPADPSDEAQHWYKDEKYSTKVKDADGHPCFALVNKATGEAMKHSVGATHPVHLIRYVPDKLDESVLWTESKDFGDGYRTIRMVNNTRLNVDAYHGDSKSGGVRDGTTIVLWDWNKGDNQLWKIFPFILEQKLISEEDLNSAVDHHHHHH
[1]
  glycan array binding signal (z-score): -0.244
[2]
  glycan array binding signal (z-score): 1.98
[3]
  glycan array binding signal (z-score): -0.229
[4]
  glycan array binding signal (z-score): -0.326
[5]
  glycan array binding signal (z-score): -0.302
[6]
  glycan array binding signal (z-score): -0.173
[7]
  glycan array binding signal (z-score): 1.79
[8]
  glycan array binding signal (z-score): 2
[9]
  glycan array binding signal (z-score): 0.011
[10]
  glycan array binding signal (z-score): -0.157
[11]
  glycan array binding signal (z-score): -0.239
[12]
  glycan array binding signal (z-score): -0.302
[13]
  glycan array binding signal (z-score): -0.232
